In ChEMBL document CHEMBL1961873, “Compounds: GSK PKIS; Assays: Nanosyn kinase panel” (2012) one finds inhibition data, which are given here for one molecule.

Test [1] has as its target Sphingosine kinase 1 (Homo sapiens) (UniProt Q9NYA1). The note with it: at 1 µM.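 Note: mean SPHK1 inhibition value reported from the GSK PKIS kinase panel screen.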
Test [2] concerns the target T1, Sphingosine kinase 2 (Homo sapiens) (UniProt Q9NRA0).
T1 sequence (whole entry): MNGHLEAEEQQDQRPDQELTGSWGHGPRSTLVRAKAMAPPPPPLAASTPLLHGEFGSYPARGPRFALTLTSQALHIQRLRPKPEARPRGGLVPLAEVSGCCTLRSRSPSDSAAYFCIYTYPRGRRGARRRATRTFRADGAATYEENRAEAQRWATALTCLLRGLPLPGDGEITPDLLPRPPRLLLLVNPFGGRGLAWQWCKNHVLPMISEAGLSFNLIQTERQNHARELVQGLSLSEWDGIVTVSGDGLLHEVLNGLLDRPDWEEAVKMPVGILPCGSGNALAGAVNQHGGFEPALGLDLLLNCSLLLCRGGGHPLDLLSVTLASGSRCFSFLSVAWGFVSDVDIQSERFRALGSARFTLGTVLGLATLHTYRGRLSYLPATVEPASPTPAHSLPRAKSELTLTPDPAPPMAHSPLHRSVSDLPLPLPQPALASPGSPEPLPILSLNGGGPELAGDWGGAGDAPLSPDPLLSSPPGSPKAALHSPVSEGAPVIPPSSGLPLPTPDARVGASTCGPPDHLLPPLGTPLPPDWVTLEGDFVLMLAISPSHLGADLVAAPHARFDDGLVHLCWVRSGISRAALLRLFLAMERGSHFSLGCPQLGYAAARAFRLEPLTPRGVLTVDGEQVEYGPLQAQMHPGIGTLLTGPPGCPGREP
Conditions: at 0.1 µM.

In test [3] the target is T1, Sphingosine kinase 2 (Homo sapiens). Conditions: at 1 µM.
Test [4] concerns the target Casein kinase II subunit alpha (Homo sapiens) (UniProt P68400). Conditions: at 0.1 µM.
Test [5] has the same target. Conditions: at 1 µM.
Test [6] has as its target T2, Inhibitor of nuclear factor kappa-B kinase subunit alpha (Homo sapiens) (UniProt O15111).
T2 sequence (whole entry): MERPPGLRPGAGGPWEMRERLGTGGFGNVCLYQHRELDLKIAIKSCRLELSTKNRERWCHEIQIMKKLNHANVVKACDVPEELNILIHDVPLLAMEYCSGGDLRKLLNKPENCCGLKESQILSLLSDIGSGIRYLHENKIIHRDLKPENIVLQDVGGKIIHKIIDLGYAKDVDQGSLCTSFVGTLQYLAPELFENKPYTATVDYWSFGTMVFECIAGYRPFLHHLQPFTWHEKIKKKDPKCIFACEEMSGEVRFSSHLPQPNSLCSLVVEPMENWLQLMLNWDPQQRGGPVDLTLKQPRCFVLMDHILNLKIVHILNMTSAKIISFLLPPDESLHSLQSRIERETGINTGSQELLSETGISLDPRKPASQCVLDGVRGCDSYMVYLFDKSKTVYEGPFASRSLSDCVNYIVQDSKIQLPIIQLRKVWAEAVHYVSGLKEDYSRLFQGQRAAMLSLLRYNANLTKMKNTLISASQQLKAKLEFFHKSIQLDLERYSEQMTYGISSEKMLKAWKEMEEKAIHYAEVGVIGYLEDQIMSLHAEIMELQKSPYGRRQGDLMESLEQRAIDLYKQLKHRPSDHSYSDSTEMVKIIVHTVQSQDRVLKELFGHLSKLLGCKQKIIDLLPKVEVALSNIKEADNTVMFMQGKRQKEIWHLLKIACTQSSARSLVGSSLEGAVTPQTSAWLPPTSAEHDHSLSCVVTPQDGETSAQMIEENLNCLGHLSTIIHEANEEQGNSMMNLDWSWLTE
The note with it: at 0.1 µM.

The target of test [7] is T2, Inhibitor of nuclear factor kappa-B kinase subunit alpha (Homo sapiens). The note with it: at 1 µM.
Test [8] concerns the target T3, Inhibitor of nuclear factor kappa-B kinase subunit beta (Homo sapiens) (UniProt O14920).
T3 sequence (whole entry): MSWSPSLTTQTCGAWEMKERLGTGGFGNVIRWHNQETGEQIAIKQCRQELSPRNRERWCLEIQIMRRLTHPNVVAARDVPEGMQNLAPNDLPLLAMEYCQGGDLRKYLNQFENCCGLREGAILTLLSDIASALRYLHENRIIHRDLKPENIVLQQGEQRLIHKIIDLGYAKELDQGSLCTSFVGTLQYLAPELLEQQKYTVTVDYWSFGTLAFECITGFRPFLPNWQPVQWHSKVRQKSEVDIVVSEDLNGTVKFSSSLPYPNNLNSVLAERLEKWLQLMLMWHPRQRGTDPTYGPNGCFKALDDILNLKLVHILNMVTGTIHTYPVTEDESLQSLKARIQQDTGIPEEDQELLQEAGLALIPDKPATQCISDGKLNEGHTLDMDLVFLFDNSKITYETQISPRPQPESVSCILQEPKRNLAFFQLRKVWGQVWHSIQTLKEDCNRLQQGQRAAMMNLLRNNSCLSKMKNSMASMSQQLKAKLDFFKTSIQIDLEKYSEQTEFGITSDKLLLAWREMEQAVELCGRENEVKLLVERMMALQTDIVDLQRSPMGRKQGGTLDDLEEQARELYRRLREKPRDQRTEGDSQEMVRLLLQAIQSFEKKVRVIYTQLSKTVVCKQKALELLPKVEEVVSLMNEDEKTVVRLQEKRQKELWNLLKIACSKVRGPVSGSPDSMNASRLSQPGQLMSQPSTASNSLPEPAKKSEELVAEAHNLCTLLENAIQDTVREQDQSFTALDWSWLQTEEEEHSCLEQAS
The note with it: at 0.1 µM.

Test [9] concerns the target T3, Inhibitor of nuclear factor kappa-B kinase subunit beta (Homo sapiens). Conditions: at 1 µM.
Test [10] concerns the target T4, Inhibitor of nuclear factor kappa-B kinase subunit epsilon (Homo sapiens) (UniProt Q14164).
T4 sequence (whole entry): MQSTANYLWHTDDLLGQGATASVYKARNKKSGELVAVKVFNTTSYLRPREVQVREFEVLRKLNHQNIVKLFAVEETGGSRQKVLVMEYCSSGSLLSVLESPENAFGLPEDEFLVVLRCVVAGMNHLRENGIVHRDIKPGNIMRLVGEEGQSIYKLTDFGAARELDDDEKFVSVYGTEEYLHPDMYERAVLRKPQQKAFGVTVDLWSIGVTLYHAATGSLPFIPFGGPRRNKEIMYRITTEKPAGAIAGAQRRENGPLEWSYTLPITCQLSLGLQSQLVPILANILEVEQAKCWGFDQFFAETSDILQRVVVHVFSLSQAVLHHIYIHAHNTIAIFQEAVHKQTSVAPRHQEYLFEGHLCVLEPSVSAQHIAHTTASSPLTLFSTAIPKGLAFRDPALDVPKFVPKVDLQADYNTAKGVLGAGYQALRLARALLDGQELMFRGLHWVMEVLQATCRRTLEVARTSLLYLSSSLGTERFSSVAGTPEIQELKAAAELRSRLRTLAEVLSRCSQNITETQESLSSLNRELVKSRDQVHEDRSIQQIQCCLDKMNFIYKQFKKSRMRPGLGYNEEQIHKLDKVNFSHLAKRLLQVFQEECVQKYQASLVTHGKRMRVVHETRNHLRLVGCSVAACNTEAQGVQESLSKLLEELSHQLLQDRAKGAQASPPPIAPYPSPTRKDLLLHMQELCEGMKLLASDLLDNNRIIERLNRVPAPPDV
Conditions: at 0.1 µM.

For test [11], the target named is T4, Inhibitor of nuclear factor kappa-B kinase subunit epsilon (Homo sapiens). Conditions: at 1 µM.
Test [12] deals with T5, Serine/threonine-protein kinase Nek1 (Homo sapiens) (UniProt Q96PY6).
T5 sequence (whole entry): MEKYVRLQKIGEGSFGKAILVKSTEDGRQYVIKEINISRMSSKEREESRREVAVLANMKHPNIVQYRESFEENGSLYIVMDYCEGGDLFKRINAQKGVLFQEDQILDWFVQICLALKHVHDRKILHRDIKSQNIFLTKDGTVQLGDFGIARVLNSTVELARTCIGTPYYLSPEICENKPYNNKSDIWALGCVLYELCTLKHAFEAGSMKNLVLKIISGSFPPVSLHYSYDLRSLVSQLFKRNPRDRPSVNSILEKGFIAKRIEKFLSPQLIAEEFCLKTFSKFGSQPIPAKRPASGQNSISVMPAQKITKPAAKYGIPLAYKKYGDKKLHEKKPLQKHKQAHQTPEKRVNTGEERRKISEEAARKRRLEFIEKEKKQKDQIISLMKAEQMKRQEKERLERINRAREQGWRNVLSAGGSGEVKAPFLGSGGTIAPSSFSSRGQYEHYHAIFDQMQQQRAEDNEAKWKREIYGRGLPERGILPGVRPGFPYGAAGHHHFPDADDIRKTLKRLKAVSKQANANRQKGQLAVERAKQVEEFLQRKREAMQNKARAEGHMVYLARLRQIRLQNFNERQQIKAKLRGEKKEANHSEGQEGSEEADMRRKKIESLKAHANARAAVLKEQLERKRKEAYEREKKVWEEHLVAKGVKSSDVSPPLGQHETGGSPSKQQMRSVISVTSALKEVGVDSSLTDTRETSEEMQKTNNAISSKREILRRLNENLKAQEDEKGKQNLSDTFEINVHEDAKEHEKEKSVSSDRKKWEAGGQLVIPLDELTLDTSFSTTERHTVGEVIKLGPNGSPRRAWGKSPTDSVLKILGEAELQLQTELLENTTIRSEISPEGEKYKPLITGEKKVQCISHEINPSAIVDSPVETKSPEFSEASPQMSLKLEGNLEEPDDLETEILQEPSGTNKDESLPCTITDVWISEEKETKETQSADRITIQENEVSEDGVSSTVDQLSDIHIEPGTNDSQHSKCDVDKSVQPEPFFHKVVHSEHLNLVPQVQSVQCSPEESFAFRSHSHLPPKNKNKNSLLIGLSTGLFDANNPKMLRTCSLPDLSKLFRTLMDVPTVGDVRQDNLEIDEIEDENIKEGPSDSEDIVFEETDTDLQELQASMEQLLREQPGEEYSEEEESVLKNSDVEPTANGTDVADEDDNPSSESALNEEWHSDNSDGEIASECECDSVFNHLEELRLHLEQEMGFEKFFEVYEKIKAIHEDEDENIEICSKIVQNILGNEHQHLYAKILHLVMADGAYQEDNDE
The note with it: at 0.1 µM.

Test [13] concerns the target T5, Serine/threonine-protein kinase Nek1 (Homo sapiens). The note with it: at 1 µM.
Test [14] addresses T6, Serine/threonine-protein kinase Nek2 (Homo sapiens) (UniProt P51955).
T6 sequence (whole entry): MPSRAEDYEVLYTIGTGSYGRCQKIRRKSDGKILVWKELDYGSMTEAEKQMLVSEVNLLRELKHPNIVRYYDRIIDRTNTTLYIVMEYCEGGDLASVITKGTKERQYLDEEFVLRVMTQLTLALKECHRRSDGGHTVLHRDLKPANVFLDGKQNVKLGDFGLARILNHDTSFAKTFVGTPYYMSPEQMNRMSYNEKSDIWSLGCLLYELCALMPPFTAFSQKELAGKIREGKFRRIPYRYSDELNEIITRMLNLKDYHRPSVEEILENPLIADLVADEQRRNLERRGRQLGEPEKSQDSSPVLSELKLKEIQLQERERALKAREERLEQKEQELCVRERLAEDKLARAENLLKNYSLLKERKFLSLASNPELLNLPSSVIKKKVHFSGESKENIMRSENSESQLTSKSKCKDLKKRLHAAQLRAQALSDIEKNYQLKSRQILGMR
The note with it: at 0.1 µM.

For test [15], the target named is T6, Serine/threonine-protein kinase Nek2 (Homo sapiens). Conditions: at 1 µM.
The target of test [16] is Serine/threonine-protein kinase Nek6 (Homo sapiens) (UniProt Q9HC98). Conditions: at 0.1 µM.
The target is the same in test [17]. Conditions: at 1 µM.
In test [18] the target is Serine/threonine-protein kinase Nek7 (Homo sapiens) (UniProt Q8TDX7). Conditions: at 0.1 µM.
For test [19] the target is unchanged. The note with it: at 1 µM.
Test [20] deals with T7, Serine/threonine-protein kinase Nek9 (Homo sapiens) (UniProt Q8TD19).
T7 sequence (whole entry): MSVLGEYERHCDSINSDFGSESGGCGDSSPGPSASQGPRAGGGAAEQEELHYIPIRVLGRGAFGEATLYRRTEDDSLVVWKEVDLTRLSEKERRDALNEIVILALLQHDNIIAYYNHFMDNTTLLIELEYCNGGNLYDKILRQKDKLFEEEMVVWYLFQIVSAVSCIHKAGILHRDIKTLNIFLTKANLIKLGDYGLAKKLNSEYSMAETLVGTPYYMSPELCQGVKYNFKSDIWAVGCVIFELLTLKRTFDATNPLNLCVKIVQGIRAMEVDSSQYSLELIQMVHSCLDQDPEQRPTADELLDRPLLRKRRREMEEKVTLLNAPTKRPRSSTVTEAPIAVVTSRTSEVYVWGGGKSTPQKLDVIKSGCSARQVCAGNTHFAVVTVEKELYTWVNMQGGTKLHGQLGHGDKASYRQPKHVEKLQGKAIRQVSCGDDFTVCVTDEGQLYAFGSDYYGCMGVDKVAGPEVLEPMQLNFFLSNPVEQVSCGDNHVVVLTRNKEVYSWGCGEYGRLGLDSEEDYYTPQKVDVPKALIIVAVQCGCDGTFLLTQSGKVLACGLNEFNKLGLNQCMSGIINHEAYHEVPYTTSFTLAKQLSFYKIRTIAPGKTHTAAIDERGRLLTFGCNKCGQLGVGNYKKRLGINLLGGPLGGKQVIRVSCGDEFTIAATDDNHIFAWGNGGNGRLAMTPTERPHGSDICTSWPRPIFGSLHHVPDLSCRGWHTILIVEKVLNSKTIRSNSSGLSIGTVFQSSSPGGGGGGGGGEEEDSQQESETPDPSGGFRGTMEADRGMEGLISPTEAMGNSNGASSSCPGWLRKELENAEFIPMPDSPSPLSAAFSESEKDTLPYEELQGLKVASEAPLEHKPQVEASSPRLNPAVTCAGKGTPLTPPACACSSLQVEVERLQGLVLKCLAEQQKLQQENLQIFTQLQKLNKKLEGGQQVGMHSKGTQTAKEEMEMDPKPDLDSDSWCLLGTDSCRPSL
Conditions: at 0.1 µM.

The inhibition is the drop in the measured response relative to a control, in per cent.

Sequence of Serine/threonine-protein kinase Nek6 (Homo sapiens) (Q9HC98 whole entry): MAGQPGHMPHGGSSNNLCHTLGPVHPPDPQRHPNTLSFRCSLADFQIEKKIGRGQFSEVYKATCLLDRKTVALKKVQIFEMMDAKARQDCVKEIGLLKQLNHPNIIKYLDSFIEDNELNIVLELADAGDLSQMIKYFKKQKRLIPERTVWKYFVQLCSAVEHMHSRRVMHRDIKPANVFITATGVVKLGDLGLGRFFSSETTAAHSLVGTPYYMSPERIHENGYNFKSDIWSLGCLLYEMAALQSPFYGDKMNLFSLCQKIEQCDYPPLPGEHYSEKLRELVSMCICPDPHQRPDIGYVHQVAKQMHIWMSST
Sequence of Serine/threonine-protein kinase Nek7 (Homo sapiens) (Q8TDX7 whole entry, looked up): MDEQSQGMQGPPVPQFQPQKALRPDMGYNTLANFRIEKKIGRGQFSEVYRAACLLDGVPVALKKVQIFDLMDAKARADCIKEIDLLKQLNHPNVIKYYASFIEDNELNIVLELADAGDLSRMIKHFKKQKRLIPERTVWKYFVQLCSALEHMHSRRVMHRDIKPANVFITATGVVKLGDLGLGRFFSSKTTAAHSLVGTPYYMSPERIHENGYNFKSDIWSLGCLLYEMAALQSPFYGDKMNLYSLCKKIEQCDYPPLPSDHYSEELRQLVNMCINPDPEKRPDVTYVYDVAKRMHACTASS
Sequence of Casein kinase II subunit alpha (Homo sapiens) (P68400 whole entry, looked up): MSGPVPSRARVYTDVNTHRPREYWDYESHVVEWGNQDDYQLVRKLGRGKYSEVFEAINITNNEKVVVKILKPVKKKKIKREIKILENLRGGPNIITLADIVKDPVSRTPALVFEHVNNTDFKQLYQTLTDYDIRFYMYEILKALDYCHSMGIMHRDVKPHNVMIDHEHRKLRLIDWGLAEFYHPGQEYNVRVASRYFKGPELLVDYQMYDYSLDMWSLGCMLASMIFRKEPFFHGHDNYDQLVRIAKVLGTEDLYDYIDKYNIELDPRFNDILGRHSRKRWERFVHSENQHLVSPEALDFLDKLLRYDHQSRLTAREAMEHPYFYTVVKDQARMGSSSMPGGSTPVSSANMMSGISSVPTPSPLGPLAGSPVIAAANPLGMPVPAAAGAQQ
Sequence of Sphingosine kinase 1 (Homo sapiens) (Q9NYA1 whole entry): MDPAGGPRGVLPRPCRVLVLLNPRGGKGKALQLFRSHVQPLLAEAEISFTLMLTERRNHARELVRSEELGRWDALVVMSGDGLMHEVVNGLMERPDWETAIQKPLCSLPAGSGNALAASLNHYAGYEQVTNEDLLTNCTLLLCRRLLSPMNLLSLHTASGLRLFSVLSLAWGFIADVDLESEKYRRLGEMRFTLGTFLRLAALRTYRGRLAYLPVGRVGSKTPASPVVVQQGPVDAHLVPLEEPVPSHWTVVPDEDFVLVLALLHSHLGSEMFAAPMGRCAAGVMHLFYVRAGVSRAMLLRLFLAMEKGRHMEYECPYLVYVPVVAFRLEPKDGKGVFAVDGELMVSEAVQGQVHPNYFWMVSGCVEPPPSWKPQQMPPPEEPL

As to `CS(=O)(=O)CCNCc1ccc(-c2ccc3ncnc(Nc4ccc(OCc5ccccc5)cc4)c3c2)o1`, the inhibition is -3.83% in test [1]; -0.85% in test [2]; 0.16% in test [3]; 9.29% in test [4]; 3.86% in test [5]; 4.92% in test [6]. For the same molecule, the inhibition worked out at 3.98% in test [7]; 5.26% in test [8]; 5.3% in [9]; 5.66% in test [10]; 4.6% in test [11]; 2.22% in test [12]. The inhibition in test [13] turned out to be 2.22%; in test [14], 4.68%; in [15], 3.32%; in test [16], 2.28%; in test [17] it was 3.11%; in test [18] it was 2.47%. Besides, the inhibition in test [19] stood at 3.65%; in test [20], 5.77%.
